LGR2 antag – blocks bursicon-induced cAMP signaling via Drosophila LGR2; 0.35% of 380,000 active; HEK293 LGR2, CRE-luciferase, bursicon-stimulated, 4 h; inhibition, % at 9.99 µM;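 active = drop in luminescence signal, shown as inhibition above about 50% in the replicate tests, limit read from the data, passing the limit was not always enough; inconclusive = probably only some replicates passing the limit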;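 also: agonist challenge used bursicon conditioned medium at about half maximal strength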
PAX8 reporter – lowers PAX8-driven luciferase in RMG-I cells; RMG-I TPO-luciferase reporter, SteadyGlo, 24 h; inhibition, % at 12.6 µM; 1.2% of 360,000 active;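 active = mean replicate inhibition at least 60% with every replicate also reaching 60%; inconclusive = only one of the two criteria is met; inactive = mean below 60% and not all replicates reaching 60%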;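 also: luciferase light reporting Pax8 driven TPO promoter activity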
CF NFkB block – blocks PAF-induced NF-kB reporter in cystic fibrosis cells; inhibition, % at 5 µM; 0.86% of 360,000 active; KKLEB NF-kB-GFP reporter, GFP fluorescence overnight;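 active = at least 50% inhibition at 5 µM, scaled per plate between neutral and stimulator controls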;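 also: PAF is a Pseudomonas aeruginosa culture filtrate used as stimulus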
Shn3 3UTR inh – reduces Shn3 3'UTR luciferase signal in osteoblasts; Clone20 osteoblast Shn3 3'UTR firefly luciferase, 24 h; inhibition, % at 12.5 µM; 0.52% of 360,000 active; AID 588674;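 active = mean inhibition of at least 75% with every replicate also reaching 75%; inconclusive = mean inhibition at least 75% but some replicate below; inactive = mean inhibition below 75%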
EWS-Fli inh – EWS/Fli transcriptional activity inhibition. A673 NR0B1-luciferase reporter, viability-normalised. inhibition, % at 12.6 µM. 0.67% of 350,000 active;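 active = mean inhibition of at least 50% after viability correction, with every replicate also passing that limit; inconclusive = mean reaches 50% but only one of two replicates passes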;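 also: firefly luciferase signal divided by Alamar Blue viability fluorescence both relative to DMSO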
KKLEB tox – counter-screen for CF NF-kB inhibitors: cytotoxicity; KKLEB CF airway cells viability, ATPlite luminescence, overnight; active compounds read low; cells stimulated with P. aeruginosa culture filtrate; activity change (cytotoxicity), % at 5 µM; 0.36% of 360,000 active;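 active = corrected activity change at or below -50% at 5 µM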
Numbers stand for hits; . = inactive; ? = inconclusive; / = not tested or not shown. An excerpt weighted towards active compounds, which were near 2% of everything screened.

SMILES	LGR2 antag	PAX8 reporter	CF NFkB block	Shn3 3UTR inh	EWS-Fli inh	KKLEB tox
S=C(SSC(=S)N1CCOCC1)N1CCOCC1	.	.	.	90	.	.
O=C(C[C@@H]1C=C[C@@H](NC(=O)c2ccccn2)[C@H](CO)O1)NCc1cccc(F)c1	.	.	/	/	.	/
COc1cccc(C(=O)Nc2ccc3c(c2)C(=O)N(C)[C@@H]2CC[C@@H](CC(=O)NCC4CC4)O[C@@H]2CO3)c1	.	.	/	/	.	/
CCOc1ccc(N(CC(=O)Nc2ccccc2C)S(=O)(=O)c2c(C)noc2C)cc1	.	.	.	.	58	.
COc1ccccc1NC(=O)N1CC(=O)N2[C@H](CO)[C@@H](c3ccc(C#Cc4ccccc4)cc3)[C@H]2C1	.	.	/	/	.	/
COc1ccc(Cn2c(SCc3ccccc3C)nc3cc(OC)c(OC)cc3c2=N)cc1	/	/	.	90	/	.
Cc1ccc(S(=O)(=O)N(C)C[C@H]2OCCCC[C@H](C)Oc3ccc(NC(=O)Nc4ccc(C(F)(F)F)cc4)cc3C(=O)N([C@@H](C)CO)C[C@@H]2C)cc1	.	.	/	/	.	/
CC[n+]1c(/C=C/c2c[nH]c3ccccc23)ccc2cc(C)ccc21	108	76	/	/	.	/
S=c1nc(C2COc3ccccc3O2)[nH][nH]1 (centres undefined)	.	.	.	.	.	.
CCC(=O)N1CCCCN2[C@H](CO)[C@H](c3ccc(C#Cc4cccnc4)cc3)[C@H]2C1	.	.	/	/	.	/
C[C@H](CO)N1C[C@H](C)[C@@H](CN(C)C(=O)Nc2ccc(C(F)(F)F)cc2)OCCCC[C@H](C)Oc2ccc(NS(=O)(=O)c3ccc(F)cc3)cc2C1=O	.	?	/	/	.	/
CN(C)CC#Cc1ccc([C@H]2[C@H](CO)N3C(=O)CN(C(=O)Cc4cccnc4)C[C@@H]23)cc1	.	.	/	/	.	/
c1ccc(CNc2c3ccccc3nc3ccccc23)cc1	.	.	.	.	.	.
C[C@@H]1CCCCO[C@H](CN(C)Cc2ccc(C(F)(F)F)cc2)[C@H](C)CN([C@H](C)CO)C(=O)c2cc(NS(=O)(=O)c3ccc(F)cc3)ccc2O1	.	78.7	/	/	.	/
C[C@H](CO)N1C[C@H](C)[C@H](CN(C)S(=O)(=O)c2cccs2)OCCCC[C@H](C)Oc2ccc(NC(=O)NC3CCCCC3)cc2C1=O	.	104	/	/	.	/
CC(C)C(NC(=O)C12CC3CC(CC(C3)C1)C2)C(=O)N/N=C/C1=C(N2CCOCC2)C(=C\c2ccc([N+](=O)[O-])cc2)/CC1 (centres undefined)	.	.	91.2	.	.	-99.7
COC(=O)c1cc(S(=O)(=O)N2CCOCC2)c(Cl)cc1N1CCOCC1	/	/	.	.	/	.
O=C(C[C@@H]1CC[C@@H](NS(=O)(=O)c2ccc(F)cc2)[C@@H](CO)O1)NCCN1CCCCC1	.	.	/	/	.	/
COc1cccc(CN(C)C[C@H]2OCc3cn(nn3)CCCC(=O)N([C@@H](C)CO)C[C@@H]2C)c1	.	/	/	/	.	/
C[C@@H]1CCCCO[C@H](CN(C)Cc2ccc(C(F)(F)F)cc2)[C@@H](C)CN([C@@H](C)CO)C(=O)c2cc(NS(=O)(=O)c3ccc(F)cc3)ccc2O1	.	103.1	/	/	.	/
CC(=O)O[C@H]1[C@@H](O)[C@H](O)[C@H](Oc2c(O)c(C)c3c4c2[C@@H](C)CC[C@@H]4[C@@H](C)C[C@H]3C=C(C)C)O[C@H]1C	.	64.3	.	.	.	.
CCC1CSC(Nc2ccc(C(=O)/C=C/c3ccc(Br)cc3)cc2)=N1 (centres undefined)	.	.	.	.	.	.
O=[N+]([O-])c1ccc(/C=C/c2ccc3cccc(O)c3n2)cc1	.	.	.	.	.	.
O=C(CCl)Nc1cc(SCC(O)CO)cc([N+](=O)[O-])c1 (centres undefined)	73	108	96	.	.	-93
CN(C)N=Nc1nc[nH]c1C(N)=O	.	102	.	.	.	.
SMILES	LGR2 antag	PAX8 reporter	CF NFkB block	Shn3 3UTR inh	EWS-Fli inh	KKLEB tox
Cc1ccnc(NC(c2cccnc2)c2ccc3cccnc3c2O)c1 (centres undefined)	.	.	.	.	.	.
CC(=NNC(=S)N1CCC1)c1ccccn1	.	94.0	.	92.1	.	.
CC=Cc1ccc2n(c1=O)C[C@H]1[C@H](CO)[C@@H](C(=O)NCC)N(C(=O)c3cccnc3)[C@@H]21 (mixture of isomers)	.	.	/	/	.	/
CCCNC(=O)N1C[C@@H](O)COC[C@H]2O[C@H](CC(=O)OC)CC[C@@H]21	.	/	/	/	/	/
O=C(N/N=C\c1c(O)ccc2ccccc12)c1ccc(O)cc1	.	?	.	91	.	.
Cc1ccc2nc(-c3ccc(NC(=O)C(C)Sc4nncs4)cc3)sc2c1 (centres undefined)	58.4	.	.	.	.	.
O=C(c1ccccc1)N1CCN(c2cc(Cl)nc3cc(-c4cccc(Cl)c4)nn23)CC1	.	.	.	.	.	.
CC(C)C(Cl)=NOC(=O)Nc1ccc(F)cc1	.	.	.	99	.	.
C[C@@H]1CN([C@@H](C)CO)C(=O)c2cc(NS(=O)(=O)c3ccc(F)cc3)ccc2O[C@@H](C)CCCCO[C@@H]1CN(C)Cc1ccc(C(F)(F)F)cc1	.	88.0	/	/	.	/
COc1ccc2c3c([nH]c2c1)[C@@H](CO)N(Cc1ccccc1OC)CC31CN(C(C)=O)C1	.	.	/	/	.	/
Cc1ccc(C(=O)Nc2cc3ccccc3oc2=O)cc1	99.1	.	.	.	79.1	.
C[C@@H]1CN([C@H](C)CO)C(=O)c2cc(-c3cccnc3)cnc2O[C@@H]1CN(C)C(=O)Cc1cccnc1	.	/	/	/	.	/
CCCCCc1cc(=O)oc2c(C(CCN3CCCCC3)c3ccc(OC)cc3)c(OC)cc(OC)c12 (centres undefined)	/	66	53	.	.	-56
O=C(Nc1nc2cc3c(cc2s1)OCCO3)c1cccs1	76	.	.	.	.	.
C[C@@H]1CN([C@@H](C)CO)S(=O)(=O)c2ccc(-c3ccc(C#N)cc3)cc2O[C@H]1CN(C)Cc1cccc(F)c1	.	.	/	/	.	/

High-throughput results from PubChem.
